What was measured:
Experiment in all cases: PBM binding z-score (relative to random genomic background probes); higher = stronger binding; sequences stand for … in GC…GCGATTGACAGCGTAGAATGAAGG
[1] = test system: FXR:RXRa (NR concentration 270 nM, RXRa partner concentration 90 nM)
Procedure, shortened: (§1)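 Antibodies against each partner of ligand-free nuclear receptor dimers (one per run) detected binding on custom Agilent 4×180K protein-binding microarrays after 1 h incubation. The double-stranded probes had 34-nt variable regions carrying direct-repeat seeds, single-nucleotide variants, half-site ablations and random human genomic background sequences. Binding z-scores, from regression-normalized fluorescence, use the random background probes as reference.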

[2] = test system: LXRa:RXRa (NR concentration 270 nM, RXRa partner concentration 90 nM)
Procedure, shortened: as §1

[3] = test system: LXRa homodimer (NR concentration 270 nM)
Procedure, shortened: as §1

[4] = test system: LXRb:RXRa (NR concentration 270 nM, RXRa partner concentration 90 nM)
Procedure, shortened: as §1

[5] = test system: PPARa:RXRa (NR concentration 270 nM, RXRa partner concentration 90 nM)
Procedure, shortened: as §1

[6] = test system: PPARg:RXRa (NR concentration 180 nM, RXRa partner concentration 90 nM)
Procedure, shortened: as §1

[7] = test system: PPARg:RXRa 270nM:90nM, anti-RXR (NR concentration 270 nM, RXRa partner concentration 90 nM)
Procedure, shortened: as §1

[8] = test system: PPARg:RXRa 30nM:10nM, anti-RXR (NR concentration 30 nM, RXRa partner concentration 10 nM)
Procedure, shortened: as §1

[9] = test system: PPARg:RXRa 90nM:30nM, anti-RXR (NR concentration 90 nM, RXRa partner concentration 30 nM)
Procedure, shortened: as §1

[10] = test system: PPARg:RXRa DBDmut IVT, anti-RXR (DBD mutation: RXRa K156A/R161A, NR concentration 270 nM, RXRa partner concentration 90 nM)
Procedure, shortened: as §1

[11] = test system: PPARg:RXRa IVT, anti-PPARg (NR concentration 270 nM, RXRa partner concentration 90 nM)
Procedure, shortened: as §1

[12] = test system: PPARg homodimer (NR concentration 180 nM)
Procedure, shortened: as §1

[13] = test system: PXR:RXRa (NR concentration 270 nM, RXRa partner concentration 90 nM)
Procedure, shortened: as §1

[14] = test system: PXR homodimer (NR concentration 270 nM)
Procedure, shortened: as §1

[15] = test system: RARa:RXR (NR concentration 270 nM, RXRa partner concentration 90 nM)
Procedure, shortened: as §1

[16] = test system: RARa homodimer (NR concentration 270 nM)
Procedure, shortened: as §1

[17] = test system: RARb:RXRa (NR concentration 270 nM, RXRa partner concentration 90 nM)
Procedure, shortened: as §1

Sequence	PBM binding z-score [1]	PBM binding z-score [2]	PBM binding z-score [3]	PBM binding z-score [4]	PBM binding z-score [5]	PBM binding z-score [6]	PBM binding z-score [7]	PBM binding z-score [8]	PBM binding z-score [9]	PBM binding z-score [10]	PBM binding z-score [11]	PBM binding z-score [12]	PBM binding z-score [13]	PBM binding z-score [14]	PBM binding z-score [15]	PBM binding z-score [16]	PBM binding z-score [17]
CCGGGTAGGTTACGAGGGGGCATTCAGTGCGAAT	2.48	7.2	1.5	6.39	3.54	1.6	2.96	1.05	2.49	1.95	4.17	1.56	5	4.47	3.19	0.857	2.21
CCGAGTACGTTACGAGGGGGCATTCAGTGCGAAT	1.3	3.11	0.927	4.03	2.23	0.00178	0.968	-0.231	0.521	0.709	1.25	1.37	3.35	6.19	2.07	0.384	1.29
TCGAGTAGGTTACGGGTGCATTCAGGGATGAAGA	0.435	0.756	-0.274	0.94	2.22	2.3	2.7	2.01	2.23	2.9	3.34	0.289	1.62	0.692	1.33	-0.909	0.994
CCGAGTAGGTTACGAGGGGGCGTTCAGTGCGAAT	1.13	6.33	0.912	5.52	3.11	2	3.17	0.694	2.26	5	4.63	1.55	4.3	3.24	2.59	0.353	1.72
TAGAGTAGGTTACGGGGGCATTCAGGGATGAAGA	2.76	3.19	1.55	5.06	4.61	7.4	6.43	4.51	5.78	5.84	6.92	2.22	3.17	2.11	3.35	1.56	2.85
CCGAGTCGGTTACGAGGGGGCATTCAGTGCGAAT	0.716	4.66	1.26	4.05	1.74	-0.00257	0.709	-0.212	0.329	0.193	0.806	0.506	2.86	5.49	1.77	0.0912	1.12
TCGAGTAGGTTGCGGGGGCATTCAGGGATGAAGA	2.84	2.17	0.68	4.34	2.7	0.862	2.72	2.32	2.95	2.02	3.55	1.44	3.09	2.38	2.39	0.623	1.91
CAGAGTAGGTTACGAGGGGGCATTCAGTGCGAAT	3.11	7.18	2.11	6.23	3.54	3.69	4.37	2.05	3.3	5.73	5.83	1.94	4.86	6.24	2.83	1.21	2.45
CGGAGTAGGTTACGAGGGGGCATTCAGTGCGAAT	3.18	7.21	1.72	6.48	4.04	4.95	5.18	2.85	4.32	6.26	7.82	1.69	5.02	6.07	3.15	0.639	2.54
CTATGTAGGTTAAGGCGGTCATTCAGTTTGAAAG	1.17	2.21	1.95	1.37	3.24	4.29	4.25	1.38	3.3	6.74	6.69	0.855	1.37	2.41	0.782	-0.289	1.62
CTATGTTGGTTAAGGGGGTCATTCAGTTTGAAAG	4.6	4.68	3.82	6.28	5.26	4.14	5.2	2.97	4.57	3.11	5.29	4.17	5.75	10.8	5.62	4.36	3.51
CTATGTAGGTTAAGGGGGACATTCAGTTTGAAAG	1.22	1.63	0.816	3.58	5.12	8.82	8.59	7.64	9.61	7.33	7.62	2.11	2.48	5.75	1.65	1.11	2.1
CCGAGTAGGTTACGAGGGGGCACTCAGTGCGAAT	2.63	6.57	0.708	5.48	3.35	2.36	3.18	1.09	2.12	4.86	4.51	1.46	4.32	3.02	2.87	0.931	2.04
CCGAGTAGGTTACGAGGGGGCATGCAGTGCGAAT	1.91	6.78	0.861	5.49	3.35	2.46	3.3	0.783	2.32	4.44	4.36	2.26	4.24	2.63	2.98	0.865	2.26
CCGAGTAGGCTACGAGGGGGCATTCAGTGCGAAT	0.473	3.15	0.222	3.4	1.72	0.0175	1.1	-0.389	0.48	2.33	1.4	0.546	2.05	3.02	1.31	-0.663	0.81
TCGAGTAGTTTACGGGGGCATTCAGGGATGAAGA	1.17	2.22	0.776	4.38	2.69	1.11	2.83	2.71	2.91	2.03	3.22	0.685	2.74	1.47	2.36	-0.25	2

Sequence	PBM binding z-score [1]	PBM binding z-score [2]	PBM binding z-score [3]	PBM binding z-score [4]	PBM binding z-score [5]	PBM binding z-score [6]	PBM binding z-score [7]	PBM binding z-score [8]	PBM binding z-score [9]	PBM binding z-score [10]	PBM binding z-score [11]	PBM binding z-score [12]	PBM binding z-score [13]	PBM binding z-score [14]	PBM binding z-score [15]	PBM binding z-score [16]	PBM binding z-score [17]
CTATGTAGGTTAAGGGGGTCACTCAGTTTGAAAG	4.57	4.36	1.65	5.87	5.91	8.64	7.98	6.23	8.19	7.55	7.88	6	5.64	10.5	5.73	3.18	3.61
CCGAGTAGGTTACGACGGGGCATTCAGTGCGAAT	-0.0135	5.81	-0.31	3.38	1.36	0.995	1.17	-0.329	0.19	3.85	3.21	0.811	1.68	0.127	1.17	-0.209	1.23
TCGAGTATGTTACGGGGGCATTCAGGGATGAAGA	2.26	2.6	0.591	4.72	2.9	1.94	3.22	2.44	3.35	2.87	3.97	0.827	2.87	1.12	2.43	0.107	2.01
CTACGTAGGTTAAGGGGGTCATTCAGTTTGAAAG	5.02	5.26	2.48	6.14	5.67	4.41	5.7	2.76	4.84	2.95	4.54	2.77	5.94	11.4	6.06	0.985	3.63
CTATGTAGGTTAAGGGGGTCATTCGGTTTGAAAG	5.21	4.84	2.94	6.16	6.15	8.47	7.83	6.21	7.86	6.81	7.73	4.23	5.97	12.4	6.04	1.33	3.54
TCGAGAAGGTTACGGGGGCATTCAGGGATGAAGA	4.57	4.21	0.687	5.72	5.32	6.1	5.94	4.28	5.29	3.48	4.73	1.82	3.71	1.24	3.78	0.65	3.65
CTATGTATGTTAAGGGGGTCATTCAGTTTGAAAG	4.79	5	3.54	6.57	5.68	5.43	6.26	3.94	5.84	4.85	5.88	5.05	5.85	9.76	5.5	3.39	3.74
CCGAGTAGGTTACGAGGGGGCATTTAGTGCGAAT	2.43	7.16	1.74	6.59	3.54	1.87	3.44	1.22	2.89	4.67	4.43	1.41	4.52	2.55	3.03	0.176	2.09
CTAGGTAGGTTAAGGGGGTCATTCAGTTTGAAAG	4.79	4.89	2.54	6.08	5.56	6.17	6.57	3.72	5.95	5.01	5.61	2.95	5.85	11.1	5.43	1.74	3.26
CCGAGTAGGTGACGAGGGGGCATTCAGTGCGAAT	1.24	3.03	0.595	4.26	3.3	2.94	3.3	0.701	2.23	5.58	5.86	1.39	4.21	5.4	2.76	0.823	1.75
TCGCGTAGGTTACGGGGGCATTCAGGGATGAAGA	2.62	3.1	0.819	5.1	4.31	4.62	4.92	3.28	3.93	2.78	4.58	1.25	3.16	1.49	3.42	0.315	2.72
CCGAGTAGGTTACGTGGGGGCATTCAGTGCGAAT	2.27	7.98	1.53	6.74	3.6	1.87	3.65	0.89	2.73	4.47	4.6	0.555	5.23	6.32	2.42	0.183	2.09
CCGAGTAGGTTACGAGGGGACATTCAGTGCGAAT	1.08	5.68	0.00926	3.05	1.68	2.07	2.15	0.304	1.13	4.84	4.14	1.04	2.82	2.23	0.995	0.101	1.42
TCGAGTAGGTTACCGGGGCATTCAGGGATGAAGA	0.549	0.561	-0.39	0.585	2.27	2.79	2.86	1.46	2	3.7	4.46	0.533	0.554	-0.524	0.534	-0.856	1.22
CCGAGTAGGTTACGAGGGGGCATTCAATGCGAAT	2.32	7.34	1.1	6.15	3.62	2.64	3.7	1.21	2.45	4.67	4.57	2.11	4.33	0.729	3.11	0.217	2.14
TCGAGTAGGTTACAGGGGCATTCAGGGATGAAGA	0.886	1.08	0.219	1.68	2.44	2.7	2.87	1.73	2.71	3.72	4.1	0.898	1.17	0.587	1.5	0.487	1.59

Reference: the supplement of paper PMC6555819
